Bioassay records: PubChem, several laboratories
The list is not random: actives were taken first. Their share in the collection is about 5%.
PREPL inhibitor: PREPL enzyme inhibitors, primary screen, biochemical, fluorescence polarization. hit rate 0.68% among 320,000. AID 2751, 2010. inhibition, % at 5.96 µM. recombinant PREPL, fluorescence polarization activity-based probe; in the data active means inhibition above about 43%;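 further: 0% = enzyme with DMSO and 100% = wells lacking enzyme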
AI-2 QS modul: Vibrio harveyi AI-2 quorum sensing modulators, primary screen, JMH597 strain, luminescence/OD600 ratio | Vibrio harveyi JMH597 AI-2 luminescence/OD600 ratio, 9 h; hits give low values; strain lacks LuxN and CqsS sensors; 0 = neutral-control median | hit rate 0.4% among 300,000 | activity change, % at 7.5 µM; in the data active means activity change below about -75%, passing the limit was not always enough;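 further: luminescence divided by OD600 gain over 9 h not by final OD600 alone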
ALR H2O2 inh: inhibitors of human ALR sulfhydryl oxidase, primary screen, biochemical, H2O2 detection, HRP-luminol luminescence, single point | purified ALR, DTT oxidation | inhibition, % (no concentration beside the values) | hit rate 3.8% among 290,000;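 active means mean replicate inhibition above about 79%, with every replicate also reaching it, limit read from the data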
Target sequence (P55789 whole entry, looked up): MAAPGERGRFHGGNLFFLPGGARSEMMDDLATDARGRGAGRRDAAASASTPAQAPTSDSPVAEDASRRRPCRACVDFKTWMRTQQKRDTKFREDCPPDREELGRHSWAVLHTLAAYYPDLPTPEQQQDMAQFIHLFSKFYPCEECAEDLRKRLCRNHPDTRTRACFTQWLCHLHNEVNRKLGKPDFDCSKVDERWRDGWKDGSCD
CHT block: inhibitors of human choline transporter CHT. High affinity choline transporter 1 (Homo sapiens), Q9GZV3. CHT-expressing cells, membrane potential dye, choline response; hits give low values. B-score at 10 µM. hit rate 0.86% among 310,000. AID 488975, 2010;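 active means B-score over 3 SD under the library average, and starting fluorescence ratio not unusually high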;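 further: choline stimulus applied at its EC90 after an EC20 pre-addition; B-score computed on integrated fluorescence ratio after choline addition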
CHT PAM: CHT positive allosteric modulators, primary screen, cell-based, membrane potential dye, choline EC20. CHT-expressing cells; hits give high values; LV-AA mutant CHT in HEK293 cells. AID 488977, 2010. High affinity choline transporter 1 (Homo sapiens), Q9GZV3. B-score at 10 µM. hit rate 0.49% among 310,000;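 active means initial fluorescence not abnormally high and integrated response B-score, plate-corrected, over 3 SD above library mean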
CHT inh conf: CHT inhibitors, confirmation, cell-based, membrane potential dye, duplicate; shares compounds with CHT block; CHT activity remaining % of control (hits give low values), % at 10 µM; CHT-expressing cells, choline membrane potential dye; LV-to-AA substituted CHT, HEK293 cells; hit rate 70% among 2,400;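 active means choline transporter activity left, mean of duplicates at 10 µM, below buffer-only control mean minus 3 SD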;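 further: depolarization triggered by choline at its EC90 following an EC20 pre-addition; 0% = hemicholinium-3 full block and 100% = buffer-only control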
HEK293 CHT ctr: membrane potential effects in parental HEK293, counter-screen for CHT inhibitor project, cell-based, membrane potential dye; shares compounds with CHT block; choline response; active = decrease or increase beyond buffer ±3SD; membrane potential ratio readout (active if shifted either direction beyond buffer ±3SD; no single direction) at 10 µM; hit rate 4% among 2,400; AID 493222, 2011;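 further: parental cells lack the transporter so any hit is non-specific; ratio is peak minus trough fluorescence over baseline after EC90 choline challenge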
Active calls of the source: *; i = inactive; nt = no result shown.

SMILES	PREPL inhibitor	AI-2 QS modul	ALR H2O2 inh	CHT block	CHT PAM	CHT inh conf	HEK293 CHT ctr
Cc1ccc(NC(=S)NNC(=O)c2ccccc2O)c(C)c1	4.9	-3.2	29.4	-8.2*	i	i	i
CCn1c(=O)cc(SCC(=O)Nc2ccc(OC)c(OC)c2)c2ccccc21	2.2	15.0	nt	-5.98*	i	i	i
N#CCSc1ccccc1NC(=O)COC(=O)Cc1c[nH]c2ccccc12	11.8	nt	nt	nt	nt	nt	nt
CC(C)(C)S(=O)(=O)/C(C#N)=N/Nc1ccc(C#N)cc1	-4.2	9.1	65.2	i	i	55.4%*	i
O=C(NCc1ccc2c(c1)OCO2)c1ccco1	-0.9	10.3	-14.9	i	i	nt	nt
CCCCN(CCCC)CCNC(=O)c1cn(CC)c2ccc(S(=O)(=O)N(C)C3CCCCC3)cc2c1=O	10.7	15.8	0.2	-7.07*	i	19.7%*	i
CCCCCn1c(N)c(-c2nc3ccccc3s2)c2c([N+](=O)[O-])nn(C)c(=O)c21	11.4	7.0	-9.4	-6.33*	i	i	i
CCn1cc(C(=O)NCCCN2CCCC(C)C2)c(=O)c2cc(S(=O)(=O)N(C)C3CCCCC3)ccc21 (stereo unspecified)	12.1	nt	-2.4	-7.52*	i	25.3%*	2.68*
CC(C)OC(=O)CN1CCN(C2c3ccccc3-c3ccccc32)CC1	-9.9	22.6	nt	-5.61*	i	70.4%*	i
O=C1N/C(=N\S(=O)(=O)c2ccccc2)S/C1=C\c1cc([N+](=O)[O-])ccc1O	5.5	14.7	22.2	i	i	nt	nt
O=C(NC1CCCCC1)C1CCCN(S(=O)(=O)c2cnc[nH]2)C1 (stereo unspecified)	15.3	15.5	-17.8	i	i	nt	nt
O=C(CC(CC(=O)c1ccc(Cl)cc1)c1ccccc1C(=O)O)c1ccc(Cl)cc1	1.9	5.2	10.9	-5.83*	i	40.4%*	i
COc1ccc(C(CC(=O)c2ccc(C)cc2)C(C#N)C#N)cc1OC (stereo unspecified)	8.0	-11.9	51.2	i	i	nt	nt
N#CC(CO)(Cc1ccc(OC(F)F)cc1)c1nc2ccccc2[nH]1 (stereo unspecified)	-10.9	5.7	5.5	i	i	nt	nt
Clc1ccccc1OCc1nc(-c2ccncc2)no1	1.2	nt	-1.5	-6.41*	i	16.3%*	-11.3*
CC(=O)Oc1ccc2nc(-c3ccco3)oc(=O)c2c1	-0.7	nt	18.4	-10.3*	i	i	i
O=c1cc(CN2CCN(c3ccccc3O)CC2)nc2sccn12	-3.8	34.9	98.6*	-8.78*	i	42.5%*	i
O=C(c1ccco1)N1CCN(C(=O)c2ccc(COc3ccc(Cl)cc3Cl)o2)CC1	-26.8	31.1	48.8	-6.34*	i	i	i
O=C(CSc1n[nH]c(-c2ccncc2)n1)c1ccccc1	9.4	17.5	26.4	i	i	nt	nt
CCN(CC(=O)NCc1ccc(F)cc1)C(=O)c1ccc(C(=O)c2ccccc2)cc1	9.9	15.5	-7.0	-5.75*	i	i	i
O=C(NC1CCCCCCC1)NC1CCCCC1	17.1	11.5	1.5	-5.67*	i	i	i
CN(c1ccccc1)S(=O)(=O)c1cccc(C(=O)NCC(=O)Nc2ccc(F)c(F)c2F)c1	6.6	nt	-11.6	nt	nt	nt	nt
CCNC(=O)[C@H]1O[C@@H](n2cnc3c(N)nc(NCCc4ccc(CCC(=O)O)cc4)nc32)[C@H](O)[C@@H]1O	2.3	3.0	-7.4	-5.27*	i	45.9%*	i
Cc1ccc(-c2ccc(S(=O)(=O)N3CCN(C)CC3)cc2)cc1	-20.7	8.3	0.3	i	i	nt	nt
COC(=O)c1ccc(COC(=O)C(CCS(C)(=O)=O)N2C(=O)c3ccccc3C2=O)cc1 (stereo unspecified)	-0.2	9.2	-22.0	-6.31*	i	i	i
SMILES	PREPL inhibitor	AI-2 QS modul	ALR H2O2 inh	CHT block	CHT PAM	CHT inh conf	HEK293 CHT ctr
C=CCn1c(SCC(=O)Nc2cc(C)on2)nc2c([nH]c3ccccc32)c1=O	1.9	5.0	-11.9	i	i	nt	nt
CN(C)c1ccc(P(=O)(OCc2ccccc2)C(O)c2ccc(Br)cc2)cc1 (stereo unspecified)	40.2	16.1	-1.5	i	i	nt	nt
CCOC(=O)N1CCC(NC(=O)c2ccc3c(c2)N(Cc2ccc(F)cc2)CCS3)CC1	38.7	3.2	36.3	i	i	nt	nt
Cc1ccc(Cl)c2c1=NC(=O)C=2c1[nH]c(=S)[nH]c1O	-1.5	-0.3	-2.5	-5.78*	i	i	i
c1ccc(-n2nnc(-c3cccnc3)n2)cc1	7.3	-0.7	0.9	i	i	nt	nt
CC1CCC(NC(=O)c2ccc(CS(=O)(=O)Cc3ccccc3F)o2)CC1 (stereo unspecified)	11.2	19.7	-1.4	-5.37*	i	41.0%*	i
CCN(c1cccc(C)c1)S(=O)(=O)c1ccc2c(c1)oc(=O)n2C	6.5	15.7	-10.4	i	i	nt	nt
O=C(O)/C=C/C(=O)Nc1ccc2nccnc2c1	10.6	13.8	-9.4	i	i	nt	nt
Cc1cc(C(=O)NNCc2ccccc2)no1	-1.8	nt	-2.7	i	i	nt	nt
COc1cccc(CN(C(=O)COc2ccc(Cl)cc2)C2CCS(=O)(=O)C2)c1 (stereo unspecified)	18.8	-6.9	5.3	i	i	nt	nt
CC(NC(=O)/C=C/c1ccccc1)c1ccccc1 (stereo unspecified)	4.9	-11.4	nt	-5.44*	i	i	i
COCCn1c(SCC(=O)N2CCCc3ccccc32)nc2ccccc2c1=O	4.1	26.3	-4.6	-5.24*	i	i	i
Cc1ccccc1C(=O)Nn1cnc2ccccc2c1=O	1.1	7.4	-14.0	i	i	nt	nt
CS/C(=C\[N+](=O)[O-])Nc1ccc(F)cc1	5.3	-3.5	20.0	i	i	nt	nt
O=c1[nH]c(-c2ccccc2)nc(-c2ccccc2)c1Cl	7.4	8.0	-2.0	i	i	nt	nt
